Screening data deposited in PubChem BioAssay by National Center for Advancing Translational Sciences (NCATS).
DT40 TDP1 no CPT: qHTS for Inhibitors of human tyrosyl-DNA phosphodiesterase 1 (TDP1): qHTS in cells in absence of CPT; Potency, µM (series often up to 46.2 µM), inactives show at the top dose activity change, negative = growth inhibition, most hits filed as inhibitors; AID 686978, 2013; 420,000 tested, 15% active; DT40 Tdp1-/- hTDP1 cells, no CPT, ATP luminescence, 48 h; further: potency means the concentration at half of the fitted maximal effect; on the % scale 0 is the no-effect control and ±100 the full control effect; nearly all actives have a fitted effect of over 55% in size
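A cellular qHTS used chicken DT40 cells lacking endogenous Tdp1 but carrying stably transfected human TDP1. Compounds were applied without camptothecin, and cell growth kinetics were judged by ATP-dependent luminescence after ≥48 hr.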
IL-1B inflam inh: blocks inflammasome-driven IL-1 beta release | THP-1 LPS/ATP IL-1B secretion, AlphaLISA, 16 h; active compounds read low | activity change, % at 57.5 µM | 360,000 tested, 4.7% active; in the data active means activity change below about -50%; inconclusive means mostly about -30% to -49%; further: on the % scale 0 is the no-effect control and ±100 the full control effect
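THP-1 cells pretreated 1 hr with compounds (up to 57.5 uM final), then stimulated with LPS (250 ng/mL final) plus ATP (1.25 mM final); secreted IL-1B measured by AlphaLISA after 16 hr, decreased signal indicating inhibition.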
TGFb inhibitor: blocks TGF-b signaling. HepG2 CAGA-GFP TGF-b/SMAD3 reporter, GFP fluorescence, 18 h; TGF-beta stimulated, 500 pg/mL final. Potency, µM (series often up to 46.1 µM), for the others: top-dose activity, negative = inhibition, usual class: inhibitors. 410,000 tested, 1.2% active. AID 588855; further: potency means the concentration at half of the fitted maximal effect; on the % scale 0 is the no-effect control and ±100 the full control effect; nearly all actives have a fitted effect of over 65% in size
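First, reporter cells (HEPG2 CAGA-GFP) rested 2 h at 37 degrees C. Next, compounds were pinned in and TGF-beta added to 500 pg/mL final. After 18 h, GFP was imaged per cell and summed per well.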
TDP1 inh: TDP1 (human) enzyme inhibition. AID 485290. 350,000 tested, 0.28% active. recombinant TDP1, AlphaScreen DNA substrate cleavage. Potency, µM (titrated, usually from 130 µM), for the others: at the top dose activity change, negative = inhibition, hits mostly inhibitors; further: potency means the concentration at half of the fitted maximal effect; on the % scale 0 is the no-effect control and ±100 the full control effect; nearly all actives have a fitted effect of over 40% in size
Target sequence (Q9NUW8 whole entry, looked up): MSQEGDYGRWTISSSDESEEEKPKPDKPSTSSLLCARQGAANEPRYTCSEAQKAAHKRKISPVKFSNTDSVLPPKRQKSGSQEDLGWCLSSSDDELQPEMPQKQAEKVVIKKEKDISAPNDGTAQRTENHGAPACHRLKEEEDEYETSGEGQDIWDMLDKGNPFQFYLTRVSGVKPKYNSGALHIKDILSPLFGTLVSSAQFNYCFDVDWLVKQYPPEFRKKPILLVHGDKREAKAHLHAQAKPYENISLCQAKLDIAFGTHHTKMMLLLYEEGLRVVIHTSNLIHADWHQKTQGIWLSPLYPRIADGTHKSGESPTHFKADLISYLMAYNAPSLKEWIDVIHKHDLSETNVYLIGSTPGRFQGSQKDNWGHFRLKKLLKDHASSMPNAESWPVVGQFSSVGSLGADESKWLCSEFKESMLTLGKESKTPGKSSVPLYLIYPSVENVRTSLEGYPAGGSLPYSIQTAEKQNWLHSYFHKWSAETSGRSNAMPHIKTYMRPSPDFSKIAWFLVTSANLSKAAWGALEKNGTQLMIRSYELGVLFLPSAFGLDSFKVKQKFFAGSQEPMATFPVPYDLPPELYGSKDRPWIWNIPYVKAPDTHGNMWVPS
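Tdp1 1 nM final; 15 min RT w/ cpd; substrate 15 nM, 5 min; beads 10 ug/ml, 10 min; AlphaScreen read. Neg ctrl: no enzyme.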
HepG2 tox: counter-screen for TGF-b inhibitors: cytotoxicity in HepG2 cells | HepG2 CAGA-GFP viability, ATP luminescence, 18 h | Potency, µM (series often up to 46.1 µM), for the others: top-dose activity change, negative = cytotoxicity, hits mostly cytotoxic | 410,000 tested, 0.76% active | AID 588856; further: potency means the concentration at half of the fitted maximal effect
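HepG2 CAGA-GFP cells (1000/well, DMEM with 1% FBS) received compound, then TGF-beta at 500 pg/mL final, and were incubated 18 hours at 37 degrees C. Viability was read by CellTiter-Glo luminescence. Media-only wells were set as complete cell-killing and DMSO as no toxicity.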
TDP1 cell CPT: growth inhibition of DT40 Tdp1-/-;hTDP1 cells with camptothecin (screen for TDP1 inhibitors); chicken DT40 Tdp1-/-;hTDP1 cells + 20 nM CPT, ATP luminescence, 48 h; Potency, µM (doses to about 46.2 µM), without a hit: at the highest dose activity change, negative = growth inhibition, most hits filed as inhibitors; 420,000 tested, 12% active; AID 686979; further: potency means the concentration at half of the fitted maximal effect; on the % scale 0 is the no-effect control and ±100 the full control effect; nearly all actives have a fitted effect of over 55% in size
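Cell growth measured by CellTiter-Glo luminescence after a minimum 48 h, 37 C compound exposure with 20 nM CPT in Tdp1-knockout DT40 cells stably expressing hTDP1, seeded 400/well; qHTS titration format.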
Numbers without * were called inactive; ? = inconclusive; nt = no result shown; ! = a repeat was not active; [ ] = dose if it differs, or a comment. Most compounds without a hit are left out; they make up all but 18% or so of the library. Unless noted, the call rests on the fitted dose curve; in most records, active means well fitted curve in the direction sought with a large enough effect; inconclusive means small, poorly fitted or top-dose-only effect, or another doubt; inactive means no such curve, though single readings can be large; an effect the other way counts as inactive or inconclusive.

SMILES	DT40 TDP1 no CPT	IL-1B inflam inh	TGFb inhibitor	TDP1 inh	HepG2 tox	TDP1 cell CPT
O=C(Nc1ccccc1)NN(C(=O)CCl)c1ccccc1	3.26µM*	-96.1*	?	18.3%	-150.1%	3.26µM*
COc1ccc(-c2cc(C(=O)NCc3ccc(F)cc3)c3c(-c4ccc(F)cc4)[nH]nc3n2)cc1OC	18.4µM*	nt	?	0.5%	-52.1%	16.4µM*
O=C(NCCc1ccccc1)c1cccc2c(-c3cccnc3)coc12	-24.8%	-14.7	15.7%	nt	-25.2%	-17.8%
CCC(=O)c1ccc(N2CCN(C(=O)c3ccccc3)CC2)c(F)c1	7.31µM*	29.0	-11.8%	0.0%	-10.9%	18.4µM*
CCCCNS(=O)(=O)c1ccc(NC(=O)Cc2ccc(OC)cc2)cc1	7.31µM*	35.6	5.0%	-2.7%	-2.1%	13µM*
O=C(CN1C(=O)NC2(CCc3ccccc32)C1=O)c1ccccc1 (stereo not given)	7.4%	14.8	0.0%	4.3%	-24.1%	1.2%
Cc1onc(-c2ccccc2)c1-c1ccnn1S(=O)(=O)c1ccc(Cl)cc1	-28.3%	nt	?	0.0%	4.3%	-3.6%
COc1ccc([C@H]2CC(=O)C=C(c3ccc4[nH]ccc4c3)C2)cc1OC	?	-1.5	-4.7%	6.7%	-3.1%	?
COc1ccc(C2=NS(=O)(=O)N(C)C(C(=O)N3CCc4ccccc4C3)=C2)cc1OC	9.2µM*	36.9	-28.4%	nt	-24.9%	18.4µM*
CC(C)(C)C1CCC(CN2C(Nc3ccccc3)=NC[C@@H]2Cc2ccccc2)CC1 (stereo not given in full)	13µM*	?	?	2.7%	12.6µM*	23.1µM*
CCCCn1nnnc1SCC(=O)c1ccccc1F	8.9%	-15.6	-9.7%	8.3%	-1.3%	-10.1%
N#Cc1ccc(CSc2ccc(S(=O)(=O)N3CCCCCC3)cn2)cc1	29.1µM*	-4.7	?	0.0%	-37.6%	?
Cc1ccc2c(c1)c1nnc(SCC(=O)Nc3ccc(N(C)C)cc3)nc1n2CC(=O)O	4.6%	4.9	-16.9%	10.0%	1.1%	0.2%
CCN(CC)c1nc(Nc2ccc([N+](=O)[O-])cc2)nc(N(CC)CC)n1	20.6µM*	-29.8	-12.5%	6.0%	-28.0%	25.9µM*
S=C(NCCc1ccccc1)N/N=C/c1cccs1	?	17.1	?	nt	-23.4%	?
COc1cc2c(cc1NC(=S)Nc1cccc3ccccc13)oc1ccccc12	?	-11.8	1.6%	9.1%	7.6%	-19.0%
CCC(C)NC(=O)CSc1ccc(S(=O)(=O)N2CCN(Cc3ccccc3)CC2)cn1 (stereo not given)	29.1µM*	-0.4	3.1%	1.7%	-11.7%	?
C/C=C(/C)C(=O)O[C@@H]1c2c(ccc3ccc(=O)oc23)OC(C)(C)[C@@H]1OC(=O)/C(C)=C\C	9.2µM*	?	?	-1.3%	-31.2%	16.4µM*
CSc1ccc(/C=C(\C#N)C(=O)NC2CCCCC2C)cc1 (stereo not given)	10.3µM*	-119.9*	?	7.7%	-53.2%	?
CC1(C)CC(NC(=O)C2CCN(S(=O)(=O)c3ccc(F)cc3)CC2)CC(C)(C)N1	26.8%	-5.8	7.5%	2.2%	7.2%	6.9%
CCN1CCS/C1=C\C=C\C1=[N+](CC)CCS1	0.206µM*	-16.5	?	6.0%	-30.1%	0.731µM*
CCCCNC(=O)C1CCCN1C(=O)Nc1ccccc1 (stereo not given)	-3.9%	-23.8	-3.6%	0.7%	-0.4%	-1.9%
Cc1noc(C)c1S(=O)(=O)N1CCC(C(=O)N2CCN(c3ccc(Cl)cc3)CC2)CC1	?	-26.6	1.0%	7.8%	-17.0%	?
CCc1nc2ccc(C(=O)N3CCCC(C(N)=O)C3)cn2c1N(CCC(C)C)CCN(C)C (stereo not given)	-8.2%	0.0	14.2%	nt	-93.6%	3.7%
CCN(CC)S(=O)(=O)c1ccc(NC(=O)C2CCCN(C(=O)c3ccc(Cl)cc3)C2)cc1 (stereo not given)	23.1µM*	-9.5	?	0.0%	-24.1%	16.4µM*
SMILES	DT40 TDP1 no CPT	IL-1B inflam inh	TGFb inhibitor	TDP1 inh	HepG2 tox	TDP1 cell CPT
O=C(COc1ccccc1Cl)Nc1ccc(-c2nc3ccccc3s2)cc1	6.51µM*	nt	15.9%	1.3%[12.3 µM]	-4.2%	5.8µM*
COc1ccc(NC(=O)N(C)C[C@H]2Oc3c(NC(=O)C4CC4)cccc3C(=O)N([C@H](C)CO)C[C@@H]2C)cc1	-7.2%	0.0	6.3%	1.2%	-0.1%	13.4%
C=CC(=O)N1C/C(=C/c2ccccc2)C(=O)/C(=C\c2ccccc2)C1	0.731µM*	-102.6*	2.24µM*	nt	1.78µM*	0.731µM*
CCCCCCn1c(=O)n2n(c1=O)C[C@]1(OC(=O)Nc3c(C)noc3C)CN(S(=O)(=O)c3ccc(C)cc3)C[C@]1(O)C2	20.6µM*	1.4	-12.0%	nt	-52.6%	?
CSc1ccc(-c2cccc3nncn23)cc1	-14.5%	-16.9	3.8%	nt	-0.2%	0.1%
COc1cccc(/C=N/NC(=O)CSc2ccccc2C)c1O	1.3µM*	46.4	?	8.0%	-5.8%	1.16µM*
O=C(NCCNc1ccc([N+](=O)[O-])cc1C(F)(F)F)c1cccc(F)c1	20.6µM*	0.0	?	4.4%	-42.3%	?
CCSc1nnc(-c2ccc(Cl)cc2)c2ccccc12	?	-4.3	-5.5%	2.0%	0.0%	?
c1ccc(Nc2nc(N3CCCC3)nc(N3CCCC3)n2)cc1	-25.8%	-5.0	-10.2%	6.0%	-32.0%	?
c1ccc(-c2nc3cc4ccccc4cc3[nH]2)nc1	?	-94.9*	-29.6%	7.2%	8.91µM*	?
